# This is a sample that favours compounds with a hit; in the whole collection about 12% have one here.
# HP1b chromo inh = inhibitors of HP1-beta chromodomain binding to methylated histone tails. P83916. AlphaScreen HP1-beta / biotin-H3K9me3 peptide binding. Potency, µM (series often up to 114 µM), without a hit: at the highest dose activity change, negative = inhibition, usual class: inhibitors. 390,000 compounds, 0.56% hits; also: nearly all actives have a fitted effect of over 70% in size
#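 AlphaScreen: HP1-beta (50 nM) preformed 30 min with biotin-H3(1-18)K9me3 peptide (50 nM) in PBS pH 7.4, 0.01% Tween-20. Compound added for 30 min at RT, then streptavidin donor/nickel chelate acceptor beads (10 ug/mL) for 30 min.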
# Sfp PPTase inh = inhibitors of Bacillus subtilis Sfp phosphopantetheinyl transferase. Q9F4F7. Biochemical Sfp PPTase activity, qHTS. Potency, µM, inactives show largest response in the series, negative = inhibition, most hits filed as inhibitors. 310,000 compounds, 3.5% hits. AID 1490;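 also: the enzyme is Sfp with the accession as filed and its product quenches rhodamine fluorescence; 0% = enzyme reaction without inhibitor and -100% = no enzyme wells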
#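 After 15 min at room temperature with compound, 15 nM Sfp received 5 uM rhodamine-CoA plus 12.5 uM BHQ-2-ybbR (50 mM Hepes pH 7.6, 10 mM MgCl2). Rate came from the fluorescence difference over 30 min, ex 525/em 598 nm.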
# PLK1 PBD block = inhibitors of human PLK1 polo-box domain binding | P53350 | 360,000 compounds, 2.8% hits | Potency, µM, for the others: max response, negative = inhibition, usual class: inhibitors | Plk1 PBD binding of FITC phosphopeptide, fluorescence polarization; also: series mostly up to about 57 µM; % is scaled to controls: 0 for no effect and ±100 for the full control effect; nearly all actives have a fitted effect of over 65% in size
# BAZ2B inh = blocks human BAZ2B. AID 504333. Potency, µM (highest dose often 114 µM), inactives show at the highest dose activity change, negative = inhibition, most hits filed as inhibitors. AlphaScreen BAZ2B-H3K14Ac peptide displacement. 360,000 compounds, 4.4% hits; also: % is scaled to controls: 0 for no effect and ±100 for the full control effect; nearly all actives have a fitted effect of over 60% in size
#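 BAZ2B 50 nM plus b-H3(5-23)K14Ac 50 nM, PBS pH 7.4/0.01% Tween-20, 30 min RT; compound added (max 110 uM), 30 min RT; streptavidin donor/Ni-chelate acceptor beads 10 ug/mL final, 20 min dark; AlphaScreen read.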
# JMJD2A Tudor inh = inhibitors of human JMJD2A Tudor domain; O75164; AlphaScreen JMJD2A-Tudor / H3K4me3 peptide binding; Potency, µM (doses to about 114 µM), inactives show at the top dose activity change, negative = inhibition, actives largely listed as inhibitors; 390,000 compounds, 4.4% hits; also: % is scaled to controls: 0 for no effect and ±100 for the full control effect; nearly all actives have a fitted effect of over 50% in size
# Target sequence (O75164 whole entry, looked up, the tested form may be a part): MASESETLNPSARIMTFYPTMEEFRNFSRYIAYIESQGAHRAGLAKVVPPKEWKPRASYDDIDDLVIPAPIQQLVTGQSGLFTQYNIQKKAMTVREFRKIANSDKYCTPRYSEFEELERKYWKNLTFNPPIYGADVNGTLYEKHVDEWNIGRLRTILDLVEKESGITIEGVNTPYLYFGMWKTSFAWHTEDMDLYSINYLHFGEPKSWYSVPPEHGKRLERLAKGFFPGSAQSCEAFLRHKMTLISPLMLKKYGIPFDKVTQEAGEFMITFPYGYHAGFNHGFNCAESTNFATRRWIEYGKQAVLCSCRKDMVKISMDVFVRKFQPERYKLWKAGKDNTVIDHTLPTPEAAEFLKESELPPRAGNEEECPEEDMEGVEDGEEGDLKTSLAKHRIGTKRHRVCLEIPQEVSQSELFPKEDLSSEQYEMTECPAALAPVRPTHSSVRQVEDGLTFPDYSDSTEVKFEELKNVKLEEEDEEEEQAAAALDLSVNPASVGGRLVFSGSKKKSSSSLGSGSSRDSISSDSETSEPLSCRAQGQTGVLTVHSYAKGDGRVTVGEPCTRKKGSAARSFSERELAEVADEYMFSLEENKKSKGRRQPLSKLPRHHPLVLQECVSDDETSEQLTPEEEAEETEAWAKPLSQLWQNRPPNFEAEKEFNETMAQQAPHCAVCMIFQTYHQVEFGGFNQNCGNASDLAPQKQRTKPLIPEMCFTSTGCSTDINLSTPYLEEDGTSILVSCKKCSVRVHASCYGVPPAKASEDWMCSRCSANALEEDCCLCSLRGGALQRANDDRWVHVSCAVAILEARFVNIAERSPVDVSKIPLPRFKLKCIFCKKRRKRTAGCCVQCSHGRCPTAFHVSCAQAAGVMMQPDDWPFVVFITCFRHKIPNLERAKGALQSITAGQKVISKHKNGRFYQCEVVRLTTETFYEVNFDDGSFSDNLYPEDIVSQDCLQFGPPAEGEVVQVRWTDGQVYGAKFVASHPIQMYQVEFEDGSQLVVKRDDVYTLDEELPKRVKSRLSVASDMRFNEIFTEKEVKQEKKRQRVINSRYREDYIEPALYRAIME
# G9a inh = inhibitors of human histone lysine methyltransferase G9a. G9a H3K9 monomethylation, AlphaScreen, 2 h. Potency, µM (highest dose often 102 µM), for the others: at the highest dose activity, negative = inhibition, usual class: inhibitors. 350,000 compounds, 8.8% hits; also: % is scaled to controls: 0 for no effect and ±100 for the full control effect; nearly all actives have a fitted effect of over 75% in size
#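 Readings reflect AlphaScreen signal from monomethyl-H3K9 antibody detection. HMT at 20 nM; substrate b-H3K9 500 nM; cofactor SAM 20 uM; 2 h RT reaction; compounds tested as titrations in qHTS with 15 min preincubation.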
# * hit, by the source's call; ? = inconclusive; . = not tested or not shown; [ ] = another dose, or the depositor's remark. Calls follow the shape of the dose curve; as a rule, active = well fitted curve in the direction sought with a large enough effect; inconclusive = small, poorly fitted or top-dose-only effect, or another doubt; inactive = no such curve, though single readings can be large; an effect the other way counts as inactive or inconclusive. Potency is read from the fitted curve at half-maximal effect.
SMILES,HP1b chromo inh,Sfp PPTase inh,PLK1 PBD block,BAZ2B inh,JMJD2A Tudor inh,G9a inh
O=C1OC(/C(=C\Nc2ccc(F)cc2F)[N+](=O)[O-])c2ccccc21 (stereo not given),46.3%,?,-25.6%,-18.2%,-19.6%,44.7µM*
CCN(CC)c1ccc(/C=C2/C(=O)ON=C2C)cc1,?,-16.4%,?,39.8µM*,44.7µM*,44.7µM*
CCCC(=O)OC1=CN(Cc2ccccc2)S(=O)(=O)c2ccccc21,121.9%,.,.,34.7%,40.7%,62.6%[59 µM]
COCCCn1c(=S)[nH]c2c(sc3ccccc32)c1=O,-7.0%,79.4µM*,-19.5%,-11.1%,-34.7%,?
O=C(c1ccc(-c2ccccc2)cc1)c1ccc([N+](=O)[O-])cc1,.,12.9%,.,-37.5%,.,56.2µM*
O=C(COC(=O)c1cc(Br)ccc1O)NNC(=O)c1cccs1,10.2%,.,-8.1%,5.3%,-15.0%,18.6%[12.7 µM]
Cc1cc([N+](=O)[O-])nn1CC(=O)N/N=C/c1ccc(O)cc1O,50.3%,29.5%,1.4%,89.1µM*,?,9.6%
Cc1ccccc1-c1nccc(-n2ccnc2)n1,.,56.2µM*,.,.,.,.
CCOC(=O)c1cc(C#N)c(=S)[nH]c1C,23.2%,?,-3.9%,-25.5%,39.8µM*,10µM*
COc1ccccc1CNc1ncncc1-c1ccc(C(=O)N(C)C)cc1,.,-15.5%,.,.,.,-9.7%[0.501 µM]
COCCSc1ccccc1C(=O)Nc1nnc(COC)s1,-16.6%,?,26.7µM*,-8.6%,-26.9%,?
Cc1ccc(OCc2cc(C(=O)N(C)Cc3cnn(-c4ccccc4C)c3)no2)cn1,9.3%,0.7%,-1.9%,-11.8%,-23.3%,13.6%
CCOc1cccc(CNn2cnnc2)c1OCc1ccccc1Cl,19.5%,19.3%,-15.5%,-2.7%,-14.6%,11.3%[59 µM]
COC(=O)/C(=C/c1c[nH]c2ccccc12)[N+](=O)[O-],25.6%,-21.8%,2.38µM*,36.4%,-19.8%,?
Nc1c(C(=O)Nc2ccccc2)sc2nc3c(cc12)CN(Cc1ccccc1)CC3,24.7%,.,.,-10.9%,-20.2%,?
COc1cccc2sc(N3CCN(C(=O)CS(=O)(=O)c4ccc(Cl)cc4)CC3)nc12,7.0%,.,.,-21.4%,-32.8%,-32.0%[59 µM]
CCOC(=O)c1[nH]c2ccc(F)cc2c1NC(=O)c1cc(OC)c(OC)c(OC)c1,-9.2%,-3.9%,23.8µM*,2.8%,-21.9%[11.4 µM],-44.3%[12.7 µM]
COCCCN1C(=O)C(=O)/C(=C(/O)c2ccc(OC(C)C)c(C)c2)C1c1ccncc1 (stereo not given),21.7%,9.1%,-3.6%,?,-22.6%,39.8µM*
Cc1ccc(C)c(N(Cc2cc3ccc(C)cc3[nH]c2=O)C(=O)c2ccco2)c1,15.4%,-16.1%,-1.4%,-8.5%,-15.3%,-4.5%[59 µM]
COc1ccc(/C=C2\SC(=S)N(CC(=O)OCC(=O)Nc3ccc(C)cc3Cl)C2=O)cc1,4.8%,-24.0%,-7.9%,-25.9%,?,14.1µM*
COc1ccc2c(c1)-c1c(ssc1=S)C(C)(C)N2,15.8µM*,?,-17.2%,12.6µM*,20µM*,7.94µM*
CCCOc1ccc(-c2nonc2NC(=O)c2cc(OC)c(OC)c(OC)c2)cc1OCCC,47.5%,.,.,-21.1%,-0.3%,-3.2%[59 µM]
COC(=O)NC(c1cccs1)C(C(C)=O)C(=O)OC (stereo not given),.,6.4%,.,.,.,.
OC(c1ccc(F)cc1)c1nc(-c2cncnc2)cs1 (stereo not given),.,.,-4.8%,.,.,.
CCCc1nc2c(s1)CCc1onc(-c3ccc(Br)cc3)c1-2,12.4%,.,15µM*,.,11.0%,.
SMILES,HP1b chromo inh,Sfp PPTase inh,PLK1 PBD block,BAZ2B inh,JMJD2A Tudor inh,G9a inh
O=c1ccc(-c2ccc(S(=O)(=O)Nc3cccc([N+](=O)[O-])c3)s2)n[nH]1,41.0%,2.9%,-9.0%,-31.2%,-11.5%,70.8µM*
C=CCc1c(Cl)nc(C)nc1NCc1ccccc1,65.0%,3.2%,-2.9%,4.4%,9.6%,.
CC(=O)C1C(=O)CC(c2ccc(Cl)cc2)CC1=O (stereo not given),9.4%,18.4%,1.6%,-23.3%,?,56.2µM*
CC(CNC(=O)Cn1ccc(N)nc1=O)c1ccccc1 (stereo not given),42.0%,.,1.8%,-3.0%,0.7%,-6.6%[0.501 µM]
Nc1nc2cc(S(=O)(=O)NC3=NCCCCC3)ccc2s1,30.1%,?,21.2µM*,-21.2%,-22.1%,-21.2%[12.7 µM]
CCOc1cccc2cc(C(=O)Oc3ccc(OC)cc3)c(=O)oc12,12.3%,?,-3.7%,-25.3%,-28.6%,20µM*
O=C(c1cccc([N+](=O)[O-])c1)n1nc(-c2ccccc2)nc1NCc1ccccc1,-11.7%,3.3%,-1.0%,-6.9%,?,44.7µM*
COc1cccc(CNC(=O)c2cccc(-n3c(C)nc4cccnc43)c2)c1OC,38.3%,.,.,2.7%,0.7%,-1.0%[59 µM]
CCCCCCC1(C)NC(=S)N(c2ccccc2)N1 (stereo not given),?,?,18.9µM*,.,?,14.1µM*
Cc1cccc(NC(=O)CSc2nnc(-c3cnccn3)n2Cc2ccco2)c1,13.9%,-2.2%,-14.8%,-31.9%,-19.8%,9.2%[12.7 µM]
O=C(CN1C(=O)C2C3C=CC(C3)C2C1=O)OCC(=O)c1ccc(Cl)cc1 (stereo not given),26.1%,1.5%,-0.3%,-10.0%,6.1%,.
O=S(=O)(NCCS(=O)(=O)N1CCN(c2cccc(Cl)c2)CC1)c1ccc(F)cc1,24.0%[57 µM],.,.,-1.2%,-3.8%,0.7%[59 µM]
O=C(NNC(=O)c1ccccc1F)C1=NN(c2ccccc2)C(=O)CC1,44.5%,8.0%,0.2%,9.9%,-11.8%,-3.7%[12.7 µM]
COC(=O)[C@]1(C)N[C@H](CN(C)C(=O)Nc2ccccc2)[C@@H]2C(=O)N(C)C(=O)[C@@H]21,70.9%,.,-2.1%,.,-20.1%,.
CCn1c2ccccc2c2cc(CN3CCN(S(=O)(=O)Cc4ccccc4)CC3)ccc21,?,4.6%,1.6%,79.4µM*,1µM*,7.08µM*
CC(C)Cc1nnc(NC(=O)CCC(=O)N2CC(C)CC(C)C2)s1 (stereo not given),22.3%,13.0%,-2.6%,-15.1%[57.1 µM],-17.9%,2.8%
COC(=O)c1cc(COC(=O)CNC(=O)c2ccc(Br)cc2)oc1C,15.6%,.,-11.6%,.,-8.3%,.
CCCCOC(=O)c1cc(-c2ccc(/C=N/n3cnnc3)o2)ccc1Cl,-4.0%,.,-8.5%,.,56.2µM*,.
Nc1cnc(Br)cc1Br,11.8%,-8.8%,-1.0%,4.3%,-11.0%,9.0%
CN1C(=O)C2C(c3ccc(N(C)C)cc3)NN(Cc3ccccc3)C2C1=O (stereo not given),?,-5.4%,-3.1%,39.8µM*,?,?
